From the supplement of paper PMC6555819

Columns and labels:
Assay in all cases: PBM binding z-score (relative to random genomic background probes); higher = stronger binding; sequences stand for … in GC…GCGATTGACAGCGTAGAATGAAGG
[1] = test system: RARb homodimer (NR concentration 270 nM)
Outline: (§1)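 Binding z-scores take random background probes as their reference. They come from custom Agilent 4×180K protein-binding microarrays incubated 1 h with ligand-free nuclear receptor dimers, with antibodies against each partner (one per run) detecting binding. Scanned fluorescence was regression-normalized.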

[2] = test system: RARg:RXRa (NR concentration 270 nM, RXRa partner concentration 90 nM)
Outline: as §1

[3] = test system: RARg homodimer (NR concentration 270 nM)
Outline: as §1

[4] = test system: RXRa DBDmut IVT, anti-RXR (DBD mutation: RXRa K156A/R161A, NR concentration 90 nM)
Outline: as §1

[5] = test system: RXRa homodimer (NR concentration 180 nM)
Outline: as §1

[6] = test system: THRa:RXRa (NR concentration 90 nM, RXRa partner concentration 90 nM)
Outline: as §1

[7] = test system: THRa homodimer (NR concentration 90 nM)
Outline: as §1

[8] = test system: VDR homodimer (NR concentration 270 nM)
Outline: as §1

Sequence | PBM binding z-score [1] | PBM binding z-score [2] | PBM binding z-score [3] | PBM binding z-score [4] | PBM binding z-score [5] | PBM binding z-score [6] | PBM binding z-score [7] | PBM binding z-score [8]
ATCTCTAGCTAAAGTTCAGTGAAAGATCGATAGA | 2.45 | 1.76 | 2.45 | 0.982 | 1.11 | 0.511 | -0.124 | 1.9
CGTCCAAGGTCAAAGGTCAGTGAGGAGATGACGG | 5.41 | 8.78 | 8.47 | 3.92 | 10.4 | 4.81 | 2.98 | 4.41
ATCTCTAGGTAACAAGTTCATTGAAAGAGAGGAC | 2.29 | 2.04 | 1.72 | 2.49 | 1.8 | 2.14 | 1.24 | 5.08
ACTATTAGTTGACTAAGGGCAACCGATACGACGC | 1.55 | 0.953 | 1.33 | 0.698 | 0.794 | 1.72 | 0.967 | 0.874
CCTAGTTGATCAGGAGGTCACACACCGGATATGA | 3.89 | 4.82 | 3.78 | 1.4 | 4.41 | 3.6 | 2.51 | 3.06
GGAACGAGGGCAAGTAGATAGCAGAGTTTGATGG | 1.26 | 1.3 | 1.91 | 1.7 | 0.888 | 0.882 | -0.115 | 1.29
AATACAGGGTCACTAGGGCAGAGTAGGTACGAAT | 3.68 | 5.3 | 5.01 | 2.74 | 5.8 | 3.45 | 1.6 | 2.98
GCGACTGGGGCATCAGCAGGTAACCATAACTTAA | 0.543 | 0.292 | 0.296 | 0.0904 | 0.119 | 0.856 | 0.168 | -0.668
CAAGCTAGGTCACAGAGGTCAAAGTCCGTGCGTA | 5.82 | 7.64 | 8.36 | 3.42 | 8.42 | 4.64 | 2.65 | 7.28
CTCAAAAGGTCGGTTGAGGTGAGTATACGGATAA | 2.58 | 2.78 | 2.85 | 0.765 | 2.66 | 5.22 | 1.15 | 0.384
ATCTCTAGGTAAAGATCAGTGAAAGATCGATAGA | -0.585 | 0.367 | 0.528 | -0.253 | 0.257 | 0.044 | -0.362 | -0.142
TTATATAGGTAATACAGGTGAAAGTCGGCATCTA | 0.731 | 0.618 | 0.933 | 0.117 | 1.11 | 1.06 | 0.46 | 0.401
CCTAGTTGGTAAAGGTCACACACGCTATAGGTAC | 5.1 | 6.22 | 6.12 | 2.1 | 6.73 | 4.12 | 2.03 | 3.54
TTACCAAGGTGAAAGGTCTTTGATGCACGCCTTG | 1.15 | 1.67 | 0.887 | -0.125 | 2.43 | 2.13 | 0.663 | -0.219
CTAGAAAGGTCGGTTGAGGTGAGTATACGGATAA | 2.53 | 2.76 | 2.97 | 1.01 | 2.5 | 4.81 | 1.71 | 1.05
TCGAGTAGGTTAGGGGCAATCAGAATGGCGTCGA | 0.79 | 0.398 | 0.315 | 0.12 | 0.782 | 0.826 | 0.262 | 0.267
CCTCGGAGGACAACAGGAGCTCAGAGCTGCCAGA | -0.211 | 0.18 | 0.813 | 0.0828 | -0.62 | 0.178 | -0.484 | -0.365
CGTCCAAGGTCAGCATGTCAGTGAAAGCGACGTG | 3.99 | 5.21 | 6 | 2.51 | 4.01 | 3.54 | 2.02 | 0.761
GCATATAGGTAATACAAGGTGAAAGACCGATTGT | 0.665 | 0.88 | 0.835 | 0.075 | 0.929 | 4.12 | 0.583 | -0.0342

Sequence | PBM binding z-score [1] | PBM binding z-score [2] | PBM binding z-score [3] | PBM binding z-score [4] | PBM binding z-score [5] | PBM binding z-score [6] | PBM binding z-score [7] | PBM binding z-score [8]
TCTCGGACGACACGAAAGGTCAGAGCTCGACATC | 4.33 | 4.43 | 4.55 | 0.759 | 4.8 | 2.77 | 0.521 | 0.805
GCATATAGGTAATACAAGGTGGAAGTCCGATTGT | -0.533 | 0.279 | 0.315 | 0.235 | 0.566 | 2.03 | -0.457 | -0.109
CCGAGTAGGTTATGGGGCCTTCAGGCAACGGTGA | 0.593 | 0.0658 | 0.0449 | -0.932 | 0.358 | 0.547 | 0.292 | 0.0348
CCTAGCAGGCCAGGGTGACTCAAGCATTTCGCTT | 0.018 | -0.0591 | -0.113 | -0.702 | -0.00102 | 0.244 | -0.395 | -0.814
CAAACTAGGTAACAGAGGTCAAAGTCCGTGCGTA | 4.45 | 5.28 | 4.28 | 2.34 | 6.18 | 4.1 | 1.95 | 4.49
AGAATGAGGTTATTAAGACCAGGGAATTGCGGTC | 0.935 | 1.24 | 0.733 | 1.64 | 1.91 | 2.17 | 0.47 | 0.915
CCGAGTAGGTTATGGGCCATTCAGGCAACGGTGA | 0.655 | 0.305 | 0.328 | -0.165 | 0.5 | 0.298 | 0.0929 | -0.0394
GAAACGAGGGCATTCGAGTTGATAGCATGGCGAT | 0.628 | 1.26 | 1.38 | 3.03 | 1.09 | 3.47 | -0.43 | 3.34
ATCGAAAGTTCGAGGTGAGTATAGAGAAAGGGAA | 1.28 | 1.69 | 2.19 | 1.85 | 1.41 | 1.7 | 0.158 | 1.09
TCATATAGGTAAATGCTAGGGGAAAGTCCGATCT | 0.135 | 0.401 | 0.27 | 1.85 | 0.821 | 0.401 | 0.433 | 0.491
CCTCGGAGGACAACAGGAGTTCAGAGCTGCCAGA | 1.91 | 1.7 | 1.9 | 0.979 | 0.335 | 1.17 | -0.102 | 2.95
ATACCAAGGTGATCGTCAGGTCGTTGATACTAAC | 1.14 | 1.4 | 0.502 | -0.0242 | 0.916 | 2.98 | 1.76 | 1.12
ACAGACAGGTGAGAGAAGGTAACTCAGCTGGACG | 0.122 | 0.137 | 0.491 | -0.484 | 0.333 | 1.69 | -0.219 | -0.636
CCTATTAGTTGACCATAAGGGCAAGCGAAGCTCG | 1.9 | 0.986 | 1.05 | 0.414 | 0.645 | 1.75 | 1.08 | 0.847
GCTCTGAGGACAAGGTCAGAGCTTTGTCCGTAGA | 2.95 | 3.16 | 3.63 | 1.43 | 2.38 | 3.95 | 3.55 | 1.11
ATCTCTAGGTAACCAAGTTCACTGAATGCCGAAC | 2.26 | 1.55 | 1.41 | 1.74 | 1.36 | 2.34 | 1.27 | 3.34
GCAGACAGGTGGAACGCAGGTAACTCAGGGTGGC | -0.721 | -0.378 | -0.569 | -0.849 | -0.144 | 0.751 | -0.601 | -0.591
GATGCAGGGTCAGCTAGAGGCCAGAGTATGGAAA | 3.34 | 6.65 | 5.08 | 1.24 | 4.39 | 2.95 | 0.228 | 0.522
CGTCAAAGTTCAACTAAGGTAAAGTAAAGCACGC | 3.97 | 6.03 | 6.89 | 3.88 | 5.08 | 5.01 | 1.49 | 3.59

Sequence | PBM binding z-score [1] | PBM binding z-score [2] | PBM binding z-score [3] | PBM binding z-score [4] | PBM binding z-score [5] | PBM binding z-score [6] | PBM binding z-score [7] | PBM binding z-score [8]
GTACCAAGGTGAGTAGGTCGTTGATGAGTAGGCG | 1.15 | 0.89 | 0.657 | -0.673 | 0.551 | 0.995 | 0.258 | 0.112
TAGCCTAGGTCATTCAGCGGCCAGTATAGAAAGC | 2.81 | 5.65 | 4.44 | 1.85 | 3.07 | 2.74 | 0.53 | 1.04
GCTTACGGGTCAAAGGTTCTAGCATGAATAGAAT | 2.69 | 5.33 | 4.79 | 2.09 | 7.13 | 2.7 | -0.332 | 1.55
CCTGCTAGGTAATGGTCAGCTAATCTACAGTATG | 0.105 | -0.00382 | 0.0688 | -0.0204 | -0.388 | -0.173 | -0.275 | -0.364
AAATGTAGGTTACATCCGGGTCATTCAGGCTATG | 2.82 | 3.7 | 2 | 1.3 | 3.08 | 3.67 | 2.22 | 3.16
CGACCAAGGTCAGAGAGGTCAGTGAATGCCGAGT | 5.37 | 6.34 | 7.04 | 3.34 | 5.82 | 4.15 | 2.11 | 5.63
ATCTCTAGGTAACCAAGATCAGTGAATGCCGAAC | -0.128 | 0.35 | 0.445 | -0.167 | 0.343 | 0.734 | 0.469 | -0.138
ACTATTAGTTGATTTAGGGCAACCGATACGACGC | 0.736 | 0.306 | 0.883 | 1.2 | 0.356 | 1.52 | 0.806 | 0.367
CCAGACAGATGAAAGGTAACTCAGTCTGGTACGC | 0.123 | 0.253 | 0.272 | -0.0479 | 0.612 | 0.108 | -0.299 | 0.123
CGACCTAGGTCATTGACAGGACAGTGAATAGTAA | 3.01 | 5.2 | 4.67 | 2.83 | 3.09 | 3.2 | 0.892 | 1.47
AGTTACGGGTCAACGAGGTTATAGCACGCGTATA | 3.88 | 5.45 | 5.57 | 2.14 | 6.14 | 3.97 | 1.18 | 3.49
GGAACGAGTGCAAGTTGATAGCAGAGTTTGATGG | -0.0389 | -0.00885 | 0.227 | 3.42 | 0.155 | -0.241 | -0.787 | 2.87
TCATATAGGTAAAAGGTGTAAGTCGGTGTGGTAA | 0.36 | 0.32 | 0.0311 | 1.55 | 0.644 | 0.0897 | -0.167 | 0.313
AGTCAAAGTTCACTAGGTAACTTAAGATTCAGCT | 3.53 | 4.86 | 5.58 | 4.13 | 3.94 | 2.03 | 0.269 | 3.85
CAGCCTAGGTCAGGACCAGTATAGGAGGAACGTT | 1.97 | 2.81 | 3.89 | -0.0885 | 1.7 | 1.94 | 0.463 | -0.0387
CCTCGGAGGACAACAGGGGGTCAGAGCTGCCAGA | 3.52 | 4.25 | 3.49 | 0.19 | 3.24 | 3.27 | 1.04 | 1.28
AGAATGAGGTTAAGGTCAGGGAAACAGAATACAT | 4.1 | 4.97 | 4.67 | 1.43 | 4.93 | 4.39 | 4.62 | 2.36
TCTCGGAGGACACGGAGGTCAGAGCTTTCCAGAG | 3.7 | 3.54 | 3.91 | 0.792 | 2.47 | 3.34 | 1.77 | 2
TGCATGAGGTTAAAGATCAGGGAACGTGGCGTCG | 1.02 | 2.55 | 1.33 | 1.43 | 3.68 | 2.71 | 0.949 | 1.11
